Hits are enriched below; roughly 12% of the tested compounds scored in any of these assays.
HP1b chromo inh – HP1-beta chromodomain-methylated histone interaction inhibition | AlphaScreen HP1-beta / biotin-H3K9me3 peptide binding | Potency, µM (titrated, usually from 114 µM), usual class: inhibitors | 390,000 tested, 0.56% active; note: nearly all actives have a fitted effect of over 70% in size
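HP1-beta protein (50 nM final) preincubated 30 min at room temperature with biotinylated H3(1-18)K9me3 peptide (50 nM) in PBS pH 7.4, 0.01% Tween-20, then compound added for 30 min. AlphaScreen streptavidin donor/nickel chelate acceptor beads (10 ug/mL final), 30 min dark, luminescence read.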
Sfp inh – inhibitors of Bacillus subtilis Sfp phosphopantetheinyl transferase | Potency, µM, actives largely listed as inhibitors | Biochemical Sfp PPTase activity, qHTS | 310,000 tested, 3.5% active | AID 1490;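 note: the enzyme is Sfp with the accession as filed and its product quenches rhodamine fluorescence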
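Step 1, compound plus 15 nM Sfp-PPTase, 15 min, room temperature. Step 2, add rhodamine-CoA (5 uM) and BHQ-2-YbbR (12.5 uM). Step 3, read 525/598 nm fluorescence at 0 and 30 min.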
BAZ2B inh – BAZ2B (human) inhibition. AID 504333. AlphaScreen BAZ2B-H3K14Ac peptide displacement. 360,000 tested, 4.4% active. Potency, µM (top dose mostly 114 µM), usual class: inhibitors. Q9UIF8; note: nearly all actives have a fitted effect of over 60% in size
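AlphaScreen luminescence quantifies BAZ2B engagement of H3K14Ac peptide; the protein and biotinylated peptide are both at 50 nM final, buffer PBS pH 7.4 with 0.01% Tween-20, all steps at room temperature.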
L3MBTL1 block – inhibitors of human L3MBTL1; 230,000 tested, 0.66% active; AlphaScreen L3MBTL1–H3K9me1 peptide binding; Q9Y468; Potency, µM (top dose mostly 57.1 µM), usual class: inhibitors; note: nearly all actives have a fitted effect of over 60% in size
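AlphaScreen proximity signal between nickel-chelate acceptor and streptavidin donor beads (final 10 ug/mL) reports binding of 50 nM L3MBTL1 to 75 nM biotin-H3 K9me1 peptide; complex incubated with compounds 30 min at room temperature; cefsulodin titration as control.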
G9a inh – G9a (human) methyltransferase inhibition. Q96KQ7. Potency, µM (titrated, usually from 102 µM), most hits filed as inhibitors. G9a H3K9 monomethylation, AlphaScreen, 2 h. 350,000 tested, 8.8% active; note: nearly all actives have a fitted effect of over 75% in size
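Methyltransferase reactions run at room temperature for 2 h (20 nM enzyme, 500 nM biotin-H3K9 peptide, 20 uM SAM) after a 15 min compound preincubation; product detected by AlphaScreen beads and anti-H3K9me1 antibody.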
JMJD2A Tudor inh – blocks the human JMJD2A Tudor domain; O75164; AlphaScreen JMJD2A-Tudor / H3K4me3 peptide binding; Potency, µM (titrated, usually from 114 µM), most hits filed as inhibitors; 390,000 tested, 4.4% active; AID 504339; note: nearly all actives have a fitted effect of over 50% in size
Target sequence (O75164 whole entry, looked up, the tested form may be a part): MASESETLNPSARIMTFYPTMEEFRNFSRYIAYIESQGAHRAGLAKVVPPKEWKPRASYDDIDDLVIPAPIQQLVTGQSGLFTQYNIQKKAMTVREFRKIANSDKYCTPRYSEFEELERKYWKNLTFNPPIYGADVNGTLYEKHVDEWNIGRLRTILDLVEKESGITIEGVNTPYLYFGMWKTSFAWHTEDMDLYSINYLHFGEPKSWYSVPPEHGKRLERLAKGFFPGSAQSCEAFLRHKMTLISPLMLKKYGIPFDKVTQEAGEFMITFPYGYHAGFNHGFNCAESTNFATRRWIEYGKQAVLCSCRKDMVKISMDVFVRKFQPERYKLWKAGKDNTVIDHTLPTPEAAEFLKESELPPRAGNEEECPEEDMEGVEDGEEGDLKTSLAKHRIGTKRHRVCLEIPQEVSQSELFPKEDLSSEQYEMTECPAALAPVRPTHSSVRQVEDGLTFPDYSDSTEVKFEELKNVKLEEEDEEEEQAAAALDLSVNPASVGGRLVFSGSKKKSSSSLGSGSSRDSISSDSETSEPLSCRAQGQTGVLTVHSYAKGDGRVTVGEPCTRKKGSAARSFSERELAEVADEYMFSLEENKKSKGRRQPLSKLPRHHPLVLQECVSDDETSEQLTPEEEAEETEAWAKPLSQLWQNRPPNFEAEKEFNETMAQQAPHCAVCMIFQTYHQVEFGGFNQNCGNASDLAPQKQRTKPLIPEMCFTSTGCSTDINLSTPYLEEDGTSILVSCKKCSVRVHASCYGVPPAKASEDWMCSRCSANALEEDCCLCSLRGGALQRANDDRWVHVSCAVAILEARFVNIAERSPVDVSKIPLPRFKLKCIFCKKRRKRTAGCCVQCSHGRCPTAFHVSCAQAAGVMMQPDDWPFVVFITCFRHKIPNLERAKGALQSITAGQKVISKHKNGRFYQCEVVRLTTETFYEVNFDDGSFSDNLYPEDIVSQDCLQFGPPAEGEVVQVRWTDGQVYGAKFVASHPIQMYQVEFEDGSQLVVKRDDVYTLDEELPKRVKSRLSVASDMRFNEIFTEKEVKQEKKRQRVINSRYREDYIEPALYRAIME
Numbers stand for hits; - = inactive; ? = inconclusive; . = not tested or not shown; [ ] = remark or other dose. Calls come from the whole dose curve; as a rule, active = well fitted curve in the direction sought with a large enough effect; inconclusive = small, poorly fitted or top-dose-only effect, or another doubt; inactive = no such curve, though single readings can be large; an effect the other way counts as inactive or inconclusive.

SMILES	HP1b chromo inh	Sfp inh	BAZ2B inh	L3MBTL1 block	G9a inh	JMJD2A Tudor inh
Cc1cc2c(nc1C)CCCN2C[C@H](O)CN1CCCc2nc(-c3ccc(Br)cc3)ccc21	.	-	.	.	.	.
COc1ccc(CN(C(=O)c2ccco2)c2ccccc2)cc1	-	-	-	-	-	-
CCOC(=O)c1cnc(SC2CC(=O)N(c3cccc(OC)c3)C2=O)nc1N (centres undefined)	-	-	-	-	35µM	-
CC(C(=O)NCc1ccccc1)N1Cc2ccccc2C1=O (centres undefined)	-	.	-	.	-	-
Cc1ccc2c(c1)-c1onc(C(=O)N(C)c3ccc(F)cc3)c1CO2	-	.	-	.	-	-
COc1cc(C2NC(=O)N(C)C3=C2C(=O)CCC3)cc(OC)c1OC (centres undefined)	-	-	-	-	-	-
Cc1ccc(C(=O)NCc2n[nH]c(=S)n2-c2ccccc2)cc1[N+](=O)[O-]	-	-	-	.	10µM	14µM
CCCn1cnc2cc(NCc3ccccn3)ccc21	-	-	50µM	-	10µM	56µM
Cc1cccc(NC(=O)c2ccc(S(=O)(=O)N3CC(C)OC(C)C3)cc2)n1 (centres undefined)	-	.	-	-	-	-
CCn1c(Cc2cccn2C)nnc1SCC(=O)c1ccc(C)cc1	-	-	50µM	-	?	?
O=C1C(NS(=O)(=O)c2ccc(Cl)cc2)=C(N2CCCCC2)C(=O)c2ccccc21	?	-	5.62µM	25.1µM	10µM	11.2µM
CCCC[n+]1c(C)sc2ccc(C)cc21	-	-	-	-	-	-
O=C(c1ccc(Cl)c(S(=O)(=O)N2CCCC2)c1)N1CCN(c2ccc(F)cc2)CC1	-	-	56.2µM	-	44.7µM	?
CCOc1cc(/C=C(\C#N)C(=O)Nc2cccc(C(=O)O)c2)ccc1OCc1ccc(Br)cc1	?	-	56µM	.	45µM	?
Cc1ccc(/C=C2\C(=O)ON=C2c2ccccc2)o1	?	-	-	-	-	-
CN(C)CCN(C(=O)c1ccc(S(=O)(=O)N(C)CC2CCCO2)cc1)c1nc2cc3c(cc2s1)OCO3 (centres undefined)	-	-	-	.	?	?
COc1ccc(-c2[nH]ncc2CN2CCN(c3ccc(F)cc3)CC2)cc1	-	-	?	?	50.1µM	-
FC(F)(F)c1ccccc1-c1ccc2ncnc(NCCN3CCOCC3)c2c1	.	-	.	.	-[0.501 µM]	.
CCOc1ccccc1CN1CCNC(=O)C1CC(=O)NCCCn1cccn1 (centres undefined)	-	-	?	.	79µM	-
FC(F)(F)c1ccc(-c2nc(=S)[nH][nH]2)cc1	-	56.2µM	-	.	3.55µM	22.4µM
Cc1ccc(C2/C(=C(/O)c3ccc4c(c3)CC(C)O4)C(=O)C(=O)N2CCCn2ccnc2)cc1 (centres undefined)	-	-	?	.	45µM	-
CC1(C)CC(c2nc(-c3ccc([N+](=O)[O-])cc3)cs2)CCO1 (centres undefined)	-	?	?	.	50µM	-
Cc1ccc(C(=O)Nc2nc3c(s2)CCCC3)o1	-	-	-	.	56.2µM	-
c1ccc2c(c1)CCN(c1nc3ccccc3n3cnnc13)C2	-	-	-	.	50µM	?
COc1ccc(C2C=C(c3ccc(C)c(C)c3)Nc3ncnn32)c(OC)c1OC (centres undefined)	-	-	-	-	50µM	-
SMILES	HP1b chromo inh	Sfp inh	BAZ2B inh	L3MBTL1 block	G9a inh	JMJD2A Tudor inh
COC(=O)N1CCC2(CCCN(Cc3nccs3)C2)CC1	.	-	.	.	-[12.7 µM]	.
CN(C)c1ccc(CNC(=O)c2ccc(Cn3c(SCc4ccccc4)nc4cccnc43)cc2)cc1	-	.	?	.	10µM	?
COc1ccc(CCNc2oc(Cc3cccc4ccccc34)nc2C#N)cc1OC	?	-	?	-	?	?
CCCn1cc(S(=O)(=O)c2cccc(Cl)c2)c(=O)c2cc(F)c(N3CCN(CC)CC3)cc21	-	.	-	.	-	-
Cc1ccc(S(=O)(=O)c2nc(Cc3ccccc3)oc2N2CCOCC2)cc1	-	.	-	-	2.24µM	?
CN(c1ccccc1)c1ccc(/C=C(\C#N)c2nnc3n2CCCCC3)cc1[N+](=O)[O-]	?	-	44.7µM	?	39.8µM	44.7µM
Cc1cccc(Cn2ncc3c4sc(C)cc4n(C)c3c2=O)c1	.	.	.	.	.	-
c1ccc(-c2nc3ccccn3c2NCc2ccc3c(c2)OCO3)cc1	-	-	?	-	?	?
CC(=O)Nc1ccc(N(C(=O)c2ccco2)C(C(=O)NC2CCCCC2)c2ccccc2)cc1 (centres undefined)	-	-	-	.	-	-
Cc1ccc(S(=O)(=O)Nc2c(C)cc([N+](=O)[O-])cc2C)cc1	-	.	.	.	.	-
CC1(C)CC(=O)C=C(Nc2ccc(O)c(C(=O)O)c2)C1	-	-	-	-	45µM	-

Screens (PubChem)
